Shown are actives, neighbours in structure and some others; about 0.88% of the full set was active somewhere.
RGS4 inh: human RGS4 inhibition; Transcreener GDP fluorescence polarization, RGS4-accelerated GTP hydrolysis; 0.039% of 390,000 active; AID 504845; Potency, µM (doses to about 114 µM), inactives show at the highest dose activity change, negative = inhibition, usual class: inhibitors; P49798; active = well fitted curve in the direction sought with a large enough effect; inconclusive = small, poorly fitted or top-dose-only effect, or another doubt; inactive = no such curve, though single readings can be large; an effect the other way counts as inactive or inconclusive; also: potency is read from the fitted curve at half-maximal effect; % is scaled to controls: 0 for no effect and ±100 for the full control effect; nearly all actives have a fitted effect of over 75% in size
Target sequence (P49798 whole entry, looked up): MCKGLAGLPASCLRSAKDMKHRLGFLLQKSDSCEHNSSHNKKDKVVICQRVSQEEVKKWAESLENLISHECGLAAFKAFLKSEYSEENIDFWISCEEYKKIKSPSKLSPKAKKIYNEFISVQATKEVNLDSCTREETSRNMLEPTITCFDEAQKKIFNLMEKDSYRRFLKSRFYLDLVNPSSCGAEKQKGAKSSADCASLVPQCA
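MLSMR compounds (23 nl, pin-transferred) preincubated 10 min at room temperature with a 500nM (2x) first reagent, then RGS4 at 900nM (2x) plus Transcreener GDP mix added; fluorescence polarization (620/688 nm) read before and after 90 min at 30 °C.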
Akt phos inh: blocks phosphorylation of Akt; Neuro2A IGF-stimulated pAkt S473 HTRF, 20 min; stronger effect = lower value; activity change, % for hits at 50 µM; 0.32% of 360,000 active; in the data active = activity change below about -80%; inconclusive = mostly about -51% to -80%; also: % is scaled to controls: 0 for no effect and ±100 for the full control effect
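Neuro2A cells (4,500/well, DMEM with 0.5% FBS) were treated with compound at a single 50 µM final concentration, stimulated with 6 nM IGF for 20 min at 37 °C, and lysed. Phospho-Akt Ser473 was read by HTRF as 665/615 ratio ×10^4.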
CtBP-E1A blk: inhibitors of CtBP/E1A interaction | AlphaScreen GST-E1A/His-CtBP binding, 1536-well; stronger effect = lower value | activity change, % (no concentration beside the values) | 0.49% of 340,000 active | AID 651724; also: % is scaled to controls: 0 for no effect and ±100 for the full control effect
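Homogeneous bead-based format: GST-tagged E1A captured on glutathione donor beads, His-tagged CtBP on nickel acceptor beads; compounds precede bead addition by 2 h at 37 °C.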
Six1-Eya2 inh: inhibitors of human Six1/Eya2 interaction; Q15475+O00167; AlphaScreen GST-Six1/His-Eya2 binding, biochemical; stronger effect = lower value; activity change, % (concentration not given with the values); 0.56% of 360,000 active; also: % is scaled to controls: 0 for no effect and ±100 for the full control effect
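GST-Six1 + His-Eya2 (5X stock: 250/500 nM); Tris pH 8.0, 300 mM NaCl, 0.05% BSA, 0.02% Tween 20; GSH donor/Ni acceptor beads; 1 h 37 °C dark; AlphaScreen readout.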
GRP78 ERSR act: induces the endoplasmic reticulum stress response in human glioma cells | AID 602332 | U87-MG GRP78 promoter luciferase reporter, 16 h | Potency, µM, without a hit: at the highest dose activation, most hits filed as activators | 0.02% of 420,000 active; active = well fitted curve in the direction sought with a large enough effect; inconclusive = small, poorly fitted or top-dose-only effect, or another doubt; inactive = no such curve, though single readings can be large; an effect the other way counts as inactive or inconclusive; also: potency is read from the fitted curve at half-maximal effect; series mostly up to about 76 µM; % of control where 0% means no effect; nearly all actives have a fitted effect of over 35% in size
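ERSR induction read as luciferase luminescence (Bright-Glo, 10 min at room temperature) in stably transfected human U87-MG glioma cells exposed to compounds for 16 h, using GRP78 as sensor.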
* hit, by the source's call; i = inactive; ? = inconclusive; / = not tested or not shown; ! = not active in a repeat; [ ] = dose if it differs, or a comment. Rule as the data show it, unless noted: active = activity change below about -65%; inconclusive = mostly about -30% to -63%; inactive = weaker than that.

SMILES	RGS4 inh	Akt phos inh	CtBP-E1A blk	Six1-Eya2 inh	GRP78 ERSR act
COc1ccc(CC(=O)NCCN2CCCC2)cc1	-0.7%	-121.4%*	-3.7	7.9	9.0%
Cc1ccc(Cl)cc1N1CCN(C(=O)Cc2c(C(=O)O)[nH]c3ccc(Cl)cc23)CC1	-30.2%	i	-4.2	-5.8	31.6µM*
NC(=S)N/N=C/c1cccc(O)c1O	-22.8%	i	-93.2*	-79.9*	1.7%
COc1ccc(C(=O)OCC(=O)c2c(N)n(C)c(=O)n(C)c2=O)cc1OC	-48.3%	i	0.0	1.6	1.8%
CC(N)C(=O)NCC(=O)NC1CSSCC(C(=O)O)NC(=O)C(CO)NC(=O)C(C(C)O)NC(=O)C(Cc2ccccc2)NC(=O)C(C(C)O)NC(=O)C(CCCCN)NC(=O)C(Cc2c[nH]c3ccccc23)NC(=O)C(Cc2ccccc2)NC(=O)C(Cc2ccccc2)NC(=O)C(CC(N)=O)NC(=O)C(CCCCN)NC1=O (stereo not given)	/	/	/	/	-1.9%
C[N+]1(CC(=O)c2ccc(Br)cc2)CCOCC1	/	/	/	/	-0.1%
CCCCCCCCCCCCCCCC(=O)NCC(COP(=O)([O-])OCC[N+](C)(C)C)OCC (stereo not given)	21.2µM*	/	/	/	-5.9%
O=C(COC(=O)/C=C/c1ccc(Cl)cc1)Nc1cccc(S(=O)(=O)NC2=NCCCCC2)c1	-0.7%	i	-83.8*	-6.7	-5.2%
CC(=O)Nc1ccc(C(=O)Nc2nc(-c3cccnc3)cs2)cc1	?	i	-12.5	-5.9	-3.5%
CCC12CN3CC(CC)(CN(C1)C3c1ccc(OC(C)C)cc1)C2=O (stereo not given)	1.0%	-111.9%*	1.8	2.5	-4.3%
CCCC12CN3CC(C)(CN(C1)C3c1ccc(OC)cc1)C2=O (stereo not given)	-9.1%	i	1.1	-21.0	-3.9%
CCOC(=O)c1ccc(NC(=O)CC2S/C(=N/N=C3/NC(=O)CS3)NC2=O)cc1 (stereo not given)	-24.8%	i	?	?	-5.5%
COc1cccc(CN2CCCC(c3nc(-c4ccncc4)ncc3-c3ccccc3)C2)c1O (stereo not given)	/	/	/	/	-0.9%
CCC(=O)OC1CCC2C3CCc4cc(O)ccc4C3CCC12C (stereo not given)	/	/	/	/	-4.9%
O=C(Nc1c(-c2ccccc2)nc2sccn12)c1ccccc1	2.0%	-106.1%*	2.2	-0.9	0.0%
O=C(O)c1cccc(Nc2nc(-c3cccnc3)nc3ccccc23)c1	-14.3%	i	?	-80.5*	-1.4%
Cc1ccc(NC2=C(N3CCOCC3)C(=O)c3ccccc3C2=O)cc1	-3.3%	i	-91.8*	-88.8*	-2.5%
COc1cccc(CNc2nc3nc(C)cc(C)n3n2)c1	-11.9%	i	6.1	-0.4	0.1%
CCOC(=O)N1CCN(Cc2ccc3c(c2)CN(C(=O)c2ccc(C#CC(C)(C)O)o2)CCO3)CC1	/	/	/	/	-2.5%
C(=N\Nc1nc(N2CCOCC2)nc(N2CCOCC2)n1)/c1ccncc1	2.7%	i	1.3	20.0	-3.7%
Cc1ccc(C2(C)NC(=O)N(CC(=O)Nc3nc(-c4ccccn4)cs3)C2=O)cc1 (stereo not given)	?	i	?	-91.6*	-0.7%
Cc1onc(-c2ccccc2)c1C(=O)NCCN1Cc2ccccc2OC(c2ccsc2)C1 (stereo not given)	/	/	/	/	-4.5%
NC(=O)c1ccc(-n2nnnc2SCc2ccccc2)cc1	-6.2%[11.4 µM]	i	1.8	-2.8	-3.8%
COc1cc(C2CC(=O)Oc3ccc(O)cc32)cc(OC)c1OC (stereo not given)	/	/	/	/	50.1µM*
CC(C)c1c(C(=O)NCc2ccccn2)cnn1-c1nccc(-c2ccccc2F)n1	/	/	/	/	-0.8%
SMILES	RGS4 inh	Akt phos inh	CtBP-E1A blk	Six1-Eya2 inh	GRP78 ERSR act
CCOc1ccc(NC(=O)CN(C)C(=O)C2CC(=O)N(c3cccc(SC)c3)C2)cc1OCC (stereo not given)	2.6%	i	-71.7*	-65.0*	0.0%
O=C(CCCC(=O)Nc1cccc(Br)c1)N/N=C/c1cc([N+](=O)[O-])ccc1O	2.1%	i	-81.7*	-67.0*	10.0%
CN(C)c1ccc(/C=C/c2cccc3cc4ccccc4nc23)cc1	/	/	/	/	-9.3%
CSC1=NSC2=NC(=O)/C(=C/c3coc4ccc(O)cc4c3=O)C(=N)N12	?	i	-5.6	-67.0*	5.6%
CCN(CC)c1ccc(NC(=O)c2cc(Cl)ccc2OC)cc1	-18.0%	i	?	-65.7*	-1.6%
CCC1S/C(=C(\C#N)C(=O)NCc2ccco2)N(c2ccc(Br)cc2)C1=O (stereo not given)	-51.7%	-107.5%*	-0.7	-10.4	1.7%
Cn1c(SCC2CCCO2)nnc1C1CCN(Cc2ccco2)CC1 (stereo not given)	/	/	/	/	-4.5%
Cc1cc(C)nc(N/N=C/c2sccc2C)n1	?	i	2.4	4.9	2.9%
COc1cc(=O)n2c(c1C(=O)N(C)Cc1nccs1)CCN(Cc1c(F)ccc(F)c1F)CC2	/	/	/	/	-4.2%
O=[N+]([O-])c1ccc(O)c2cccnc12	12.9%	i	-6.2	-10.1	-1.8%
Cc1ccc(-c2nc3ccc(C(=O)O)cc3nc2-c2ccc(C)cc2)cc1	-6.5%	-123.3%*	1.4	0.5	-1.2%
CC[C@H](NC(C)C)[C@H](O)c1ccc(O)c2[nH]c(=O)ccc12	23.8µM*!	/	/	/	-5.0%
COc1ccccc1C1CN(Cc2c(C)nn(C)c2Cl)Cc2ccccc2O1 (stereo not given)	/	/	/	/	-5.4%
Nc1[nH]c(N=NC(=O)c2ccc(F)cc2)c2ccccc12	-0.8%	i	-23.5	-2.3	-3.1%
CCC1CN(CCNC(=O)c2ccnc(Cl)c2)Cc2cc(OC)ccc2O1 (stereo not given)	/	/	/	/	-3.6%
Cc1cnc(C)c(-c2cccc3c2OC(CNC(=O)/C=C/c2ccncc2)C3)n1 (stereo not given)	/	/	/	/	-4.3%
CC(=O)N(Cc1cc(=O)[nH]c2ccccc12)c1ccc(C)cc1	12.0%	i	12.1	2.4	3.8%
c1ccc(-c2nc(NCc3ccco3)c3ccccc3n2)nc1	4.9%[11.4 µM]	i	-81.1*	-80.6*	-7.8%
COc1cccc(-c2nc3cc4c(cc3cc2CN(C(=O)c2cc(C)nn2C)C2CC2)CCC4)c1OC	/	/	/	/	-3.6%
Cc1cccc(-n2c(=O)c3c(n4cnnc24)-c2ccccc2CC32CCCCC2)c1	-14.2%	i	-8.9	-7.5	-1.7%
COc1ccc(C(=O)c2c[nH]c(C(=O)NCc3ccco3)c2)cc1	-13.5%	i	-0.6	-3.7	-2.1%
CCOc1cc(/C=N/NC(=O)CSc2cccc3cccnc23)ccc1O	7.7%	i	-74.0*	-65.9*	-1.3%
Oc1ccccc1C=NNC(=S)NN=Cc1ccccc1O	-29.4%	i	-94.9*	-80.6*	-1.0%
C#CCN(Cc1ccc(OC)cc1)S(=O)(=O)C=C	/	/	/	/	-8.6%
COc1cc(C2c3cc4c(cc3C(OC3OC5COC(C)O[C@@H]5C(O)C3O)C3COC(=O)C23)OCO4)cc(OC)c1O (stereo not given in full)	/	/	/	/	-2.2%
SMILES	RGS4 inh	Akt phos inh	CtBP-E1A blk	Six1-Eya2 inh	GRP78 ERSR act
CNC(=S)N=Nc1c(O)[nH]c2ccccc12	-21.5%	i	-69.1*	-69.7*	-2.5%
CCOc1ccc(OCC(=O)N2CCOCC2)cc1	-19.9%	-98.5%*	0.3	7.8	10.0%
CC(C)(C)NC(=O)CCN(/N=C/c1ccc([N+](=O)[O-])o1)C1=NS(=O)(=O)c2ccccc21	-20.0%	i	-74.1*	-87.5*	-6.5%
CCN(CC)c1ccc(N=Cc2ccccc2[N+](=O)[O-])cc1	-137.9%	i	15.9	-79.9*	1.8%
O=C(CSc1nnc(-c2ccc(C(F)(F)F)cn2)o1)Nc1ccccc1Cl	?	i	?	-84.0*	0.6%
CCCc1nc2cccnc2n1C1CCN(C(=O)Cn2nccc2C)CC1	/	/	/	/	-1.1%

Source: PubChem (National Center for Advancing Translational Sciences (NCATS))
